High-throughput results: PubChem BioAssay, National Center for Advancing Translational Sciences (NCATS)
FBPA coupling cs = coupling enzyme interference in Giardia aldolase counter-screen; coupling enzyme system counterscreen, AmpLite Red fluorescence; activity change, negative = inhibition, % at 58.2 µM, hits read low; hit rate 0.67% among 290,000; AID 2472; in the data active = activity change below about -30%; note: % is set by controls: 0 for no effect and ±100 for the full control effect
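Activity here indicates interference with the coupling reaction, not aldolase inhibition. Compounds at 57.5 uM final met coupling enzymes for 10 min at RT; substrate and AmpLite Red detection followed, with a 525/598 nm fluorescence read after 20 min.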
PI4K2A block = blocks human PI4K2A kinase activity. Q9BTU6. purified PI4K2A, ADP-Glo luminescence, 1 h; active compounds read low. activity change, negative = inhibition, % at 76.9 µM. hit rate 0.13% among 420,000; in the data active = activity change below about -50%; inconclusive = mostly about -30% to -49%;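 note: -100% = wells without enzyme as full effect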
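ADP-Glo luminescence measured ADP generated by PI4K2A enzyme (4 ug/mL before mixing) with 1.2 mM PI substrate (pre-mix) and 300 microM ATP (pre-mix). Tris pH7.5 buffer with MgCl2, Triton X-100; 1 h reaction at ambient temperature.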
GALK inh = blocks human galactokinase activity; P51570; hit rate 0.007% among 270,000; Potency, µM (doses to about 57.5 µM), for the others: at the top dose activity change, negative = inhibition, actives largely listed as inhibitors; Purified GALK, Kinase-Glo residual ATP luminescence; note: potency is the fitted concentration of half-maximal effect; % is set by controls: 0 for no effect and ±100 for the full control effect
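Compounds were pin-transferred into ATP buffer (35 uM final), then GALK plus galactose (5 nM, 100 uM final) was added. After 1 h at room temperature, Kinase-Glo Plus was added and luminescence read after 10 min.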
TrxR1 inh-1 = inhibitors of rat thioredoxin reductase 1 | O89049 | recombinant rTrxR1, NADPH fluorescence consumption, selenite substrate | Potency, µM (doses to about 114 µM), for inactives: at the top dose activity change, negative = inhibition, most hits filed as inhibitors | hit rate 1% among 390,000; note: potency is the fitted concentration of half-maximal effect; % is set by controls: 0 for no effect and ±100 for the full control effect; nearly all actives have a fitted effect of over 65% in size
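Rat TrxR1 (90 nM in the dispensed reagent) was pre-reduced with 400 uM NADPH for 5 min at room temperature, then incubated with compound for 15 min. After 400 uM selenite was added, NADPH fluorescence (Ex 340/Em 450 nm) was followed for 8 min.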
Giardia killer = kills Giardia lamblia | Giardia lamblia trophozoite viability | activity change, % at 7.66 µM, hits read low | hit rate 0.15% among 340,000; in the data active = activity change below about -80%; inconclusive = between about -30% and that limit;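 note: parasites exposed to compound for two days anaerobically before the ATP read; % is set by controls: 0 for no effect and ±100 for the full control effect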
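Trophozoites 100 cells/well + cpd; 48 hrs, 37 deg C, anaerobic. ATPLite 1-Step added, 15-30 min RT, luminescence read (ATP-based viability).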
TrxR1 substrate = rat thioredoxin reductase 1 substrate activity; O89049; purified TrxR1 substrate turnover, NADPH consumption readout; Potency, µM (titrated, usually from 114 µM), without a hit: at the highest dose activity change, negative = substrate turnover; hit rate 0.01% among 390,000; note: potency is the fitted concentration of half-maximal effect; % is set by controls: 0 for no effect and ±100 for the full control effect; nearly all actives have a fitted effect of over 50% in size
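Rat TrxR1, dispensed at 90 nM, was prereduced with 400 uM NADPH (final) for 5 min at ~22 deg C, then incubated with compound 15 min before 400 uM selenite. A first-read NADPH fluorescence drop versus no-compound background flagged substrates.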
Casp1 confirm = confirmation of allosteric or competitive inhibitors of human caspase-1 | shares compounds with FBPA coupling cs | Potency, µM (highest dose often 57.5 µM), without a hit: top-dose activity change, negative = inhibition, hits mostly inhibitors | purified caspase-1, fluorogenic substrate cleavage | hit rate 20% among 60; active = well fitted inhibition curve with a large enough effect in the main read-out, with a control signal flat; inconclusive = small, poorly fitted or top-dose-only effect, or a change in a side signal; inactive = no such curve, though single readings can be large or run the other way
CASP7 inh CRC = blocks human caspase-7 activity in concentration-response; shares compounds with FBPA coupling cs; 60 tested, under 10 active; recombinant caspase-7, fluorogenic substrate cleavage; Potency, µM (top dose mostly 57.5 µM), without a hit: top-dose activity change, negative = inhibition, most hits filed as inhibitors; active = well fitted inhibition curve with a large enough effect in the main read-out, with a control signal flat, not every such curve was filed as active; inconclusive = small, poorly fitted or top-dose-only effect, or a change in a side signal; inactive = no such curve, though single readings can be large or run the other way
Casp7 cysteine = caspase-7 inhibition with cysteine present; shares compounds with FBPA coupling cs; caspase-7 enzyme with cysteine, fluorogenic substrate, redox counterscreen; Potency, µM (top dose mostly 57.5 µM), for inactives: at the highest dose activity change, negative = inhibition, most hits filed as inhibitors; 60 tested, under 10 active; active = well fitted inhibition curve with a large enough effect in the main read-out, with a control signal flat; inconclusive = small, poorly fitted or top-dose-only effect, or a change in a side signal; inactive = no such curve, though single readings can be large or run the other way
Casp1 cysteine = inhibits caspase-1 in cysteine buffer, redox counter-screen | Potency, µM (series often up to 57.5 µM), without a hit: at the highest dose activity change, negative = inhibition, usual class: inhibitors | 60 tested, under 10 active | recombinant caspase-1, fluorogenic substrate, cysteine buffer | shares compounds with FBPA coupling cs; active = well fitted inhibition curve with a large enough effect in the main read-out, with a control signal flat; inconclusive = small, poorly fitted or top-dose-only effect, or a change in a side signal; inactive = no such curve, though single readings can be large or run the other way
GR inh = inhibits human glutathione reductase in TrxR1 counterassay. activity change, negative = inhibition, % at 57.1 µM. shares compounds with TrxR1 inh-1. 55 tested, under 10 active. AID 652020. purified GR, DTNB reduction absorbance 405 nm kinetic
TrxR1 inh-2 = validation of rat thioredoxin reductase 1 inhibitors; shares compounds with TrxR1 inh-1; recombinant TrxR1, NADPH fluorescence consumption, selenite substrate; Potency, µM, hits mostly inhibitors; hit rate 50% among 55
TrxR1 insulin = TrxR1 inhibition in insulin mechanism assay; shares compounds with TrxR1 inh-1; TrxR1 Trx-coupled insulin reduction, NADPH absorbance 340 nm; Potency, µM; hit rate 20% among 55; AID 652037;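 active = compounds with a measured potency under 100 micromolar; inconclusive = filed, but no rule given; inactive = potency at or above that, or unmeasurable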
TrxR1 inh-3 = inhibitors of rat thioredoxin reductase 1, DTNB reduction; shares compounds with TrxR1 inh-1; purified TrxR1, DTNB reduction, A412; Potency, µM; hit rate 90% among 55; AID 652256;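 active = a half-inhibiting concentration could be measured and was below 100 µM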
The depositor's hits bear a star; i = inactive; ? = inconclusive; . = no result shown; [ ] = another dose, or the depositor's remark. Compounds with a hit are over-represented: about 1.5% of the library has one in this group of screens. Unless noted, calls come from the whole dose curve; as a rule, active = well fitted curve in the direction sought with a large enough effect; inconclusive = small, poorly fitted or top-dose-only effect, or another doubt; inactive = no such curve, though single readings can be large; an effect the other way counts as inactive or inconclusive.

SMILES | FBPA coupling cs | PI4K2A block | GALK inh | TrxR1 inh-1 | Giardia killer | TrxR1 substrate | others
C=CCN1C(=O)NC(=O)/C(=C/c2cc3c4c(c2)CCCN4CCC3)C1=O | -8 | -12 | 1% | 45µM* | 5 | -7%
COc1c(C)cc(Br)cc1C(=O)Nc1ccc(-c2nc3ncccc3o2)cc1 | . | -2 | . | i | . | 448%
ClCCN1CCCC1 | . | -4 | . | . | . | .
CN1C(=O)C(=Cc2cccnc2)C(=O)N(C)C1=O | 4 | -3 | 6% | 22µM* | -10 | 7%
CCOP1(=O)C=C(Sc2ccc([N+](=O)[O-])cc2[N+](=O)[O-])C(C)(C)O1 (stereo not drawn) | . | 23 | . | 14µM* | 7 | -16%
COc1cc2c(cc1OC)-c1c(O)c(OC)cc3c1[C@H](C2)N(C)CC3 | -26 | . | . | . | . | .
O=C1NC(=O)N(Cc2ccco2)C(=O)/C1=C\c1cccn1CCOc1ccc(Cl)cc1 | 2 | ? | -14% | 22µM* | -2 | 2%
CC(=O)C1=C(O)[C@@H]2[C@@H]3c4c[nH]c5cccc(c45)C[C@@H]3C(C)(C)N2C1=O | 2 | . | . | . | . | .
O=C(O)c1cc[c]([Hg][Cl])cc1 | . | ? | . | 0.35µM* | -4 | 12%[57.1 µM] | Casp1 confirm=10µM*;CASP7 inh CRC=-14%;Casp7 cysteine=-25%;Casp1 cysteine=2.5µM*
O=C1NC(=O)N(c2ccccc2)C(=O)/C1=C/c1coc2ccc(O)cc2c1=O | 4 | ? | 5% | 22µM* | -25 | -2%
CCn1nc(-c2cccs2)nc2c(=O)n(C)c(=O)nc1-2 | -69* | -61* | 1.3µM* | ? | 4 | 45µM* | Casp1 confirm=0.32µM*;CASP7 inh CRC=0.63µM*;Casp7 cysteine=-11%;Casp1 cysteine=-4%
CCOc1ccc(N2C(=O)NC(=O)/C(=C\c3ccc(N4CCOCC4)cc3C)C2=O)cc1 | -4 | -8 | 4% | ? | ? | 3%
CC1=C[C@@H]2c3cccc4[nH]cc(c34)C[C@H]2N(C)C1 | -5 | -4 | 0% | 2.5µM* | 2 | 27% | GR inh=-4;TrxR1 inh-2=?;TrxR1 insulin=49µM*;TrxR1 inh-3=2.2µM*
Cc1cccc(NC(=O)CSc2ccc(-c3ccco3)nn2)c1 | 0 | -6 | 1% | ? | 9 | -8%
COc1ccc(CC2NCC(O)C2OC(C)=O)cc1 (stereo not drawn) | 0 | -5 | . | 25µM* | ? | 10%[57.1 µM]
Cc1ccc2c(c1)C1CN(C)CCC1N2 (stereo not drawn) | . | i | . | . | . | .
COc1ccc(/C=C2/C(=O)NC(=O)N(c3ccccc3)C2=O)cc1CN1C(=O)c2ccccc2C1=O | 4 | -12 | 3% | 25µM* | -6 | 3%
Nc1c2c(nc3ccccc13)CCN(Cc1ccccc1)C2 | -1 | -2 | 4% | -1% | 3 | 39%[57.1 µM]
c1ccc(N2CCNCC2)cc1 | . | 3 | . | . | . | .
CN(C)C1CSSSC1 | 0 | . | . | . | . | .
CCCCC/C=C\C/C=C\C/C=C\C/C=C\CCCC(=O)NCCCl | 0 | . | . | . | . | .
CCOc1cc(/C=C2/C(=O)NC(=O)N(c3ccc(CC)cc3)C2=O)ccc1OC(=O)c1cccs1 | 1 | -16 | -4% | 18µM* | 3 | -3%
C=CCN1CC[C@]23c4c5ccc(O)c4OC2[C@H](O)CC[C@@]3(O)[C@H]1C5 (stereo partly drawn) | . | -4 | . | 19% | 4 | 5%
